Measured values as given in the supplement of paper PMC7411054.
Structures can show the parent of a compound that is named as a salt.

How the values were obtained:
Experiment in all cases: phenotypically active (imaging signature differs from DMSO and reproducible) at any of 0.3-9 uM (binary (1 = active, 0 = inactive)); higher = active
Settings in all cases: treatment time: 24 h
[1] = tested on: A549-ACTB-RAB5A
Method in brief: (§1)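 After 24 h at 0.3, 1, 3 or 9 µM, with four wells per treatment, fifteen gene-edited A549, HepG2 and WPMY1 reporter lines carrying BFP, GFP and RFP/FusionRed were imaged live. Each well's live-cell features were expressed relative to solvent control wells. Deviation required ≥3 of 4 wells past the 95th percentile of control Euclidean distances, and reproducibility a median replicate Pearson correlation over the 95th percentile of non-replicates. Phenotypic activity rested on both.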

[2] = tested on: A549-CANX-COX4
Method in brief: as §1

[3] = tested on: A549-GM130-SQSTM1
Method in brief: as §1

[4] = tested on: A549-TP53BP1-CLTA
Method in brief: as §1

[5] = tested on: A549-TUBA1B-RELA
Method in brief: as §1

[6] = tested on: HepG2-ACTB-RAB5A
Method in brief: as §1

[7] = tested on: HepG2-CANX-COX4
Method in brief: as §1

[8] = tested on: HepG2-GM130-SQSTM1
Method in brief: as §1

[9] = tested on: HepG2-TP53BP1-CLTA
Method in brief: as §1

[10] = tested on: HepG2-TUBA1B-RELA
Method in brief: as §1

[11] = tested on: WPMY1-ACTB-RAB5A
Method in brief: as §1

[12] = tested on: WPMY1-CANX-COX4
Method in brief: as §1

[13] = tested on: WPMY1-GM130-SQSTM1
Method in brief: as §1

[14] = tested on: WPMY1-TP53BP1-CLTA
Method in brief: as §1

[15] = tested on: WPMY1-TUBA1B-RELA
Method in brief: as §1

Measured: phenotypically active

C=CCc1ccccc1OC[C@@H](O)CNC(C)C [Alprenolol hydrochloride]
inactive: [1] 0 | [2] 0 | [3] 0 | [4] 0 | [5] 0 | [6] 0 | [7] 0 | [8] 0 | [9] 0 | [10] 0 | [11] 0 | [12] 0 | [13] 0 | [14] 0 | [15] 0

CN1CC(=O)N2[C@H](c3ccc4c(c3)OCO4)c3[nH]c4ccccc4c3C[C@@H]2C1=O [tadalafil]
inactive: [1] 0 | [2] 0 | [3] 0 | [4] 0 | [5] 0 | [6] 0 | [7] 0 | [8] 0 | [9] 0 | [10] 0 | [11] 0 | [12] 0 | [13] 0 | [14] 0 | [15] 0

O=C(/C=C/N1C[C@H]2C[C@@H]1CN2c1ccccn1)c1ccccc1O
inactive: [1] 0 | [2] 0 | [3] 0 | [4] 0 | [5] 0 | [6] 0 | [7] 0 | [8] 0 | [9] 0 | [10] 0 | [11] 0 | [12] 0 | [13] 0 | [14] 0 | [15] 0

CN(C)CCC[C@@]1(c2ccc(F)cc2)OCc2cc(C#N)ccc21 [escitalopram]
inactive: [1] 0 | [2] 0 | [3] 0 | [4] 0 | [5] 0 | [6] 0 | [7] 0 | [8] 0 | [9] 0 | [10] 0 | [11] 0 | [12] 0 | [13] 0 | [14] 0 | [15] 0

COc1ccc2c3c([nH]c2c1)[C@H]1C[C@H]2[C@H](C[C@@H](O)[C@H](OC)[C@H]2C(=O)O)CN1CC3 [Reserpinic acid hydrochloride]
inactive: [1] 0 | [2] 0 | [3] 0 | [4] 0 | [5] 0 | [6] 0 | [7] 0 | [8] 0 | [9] 0 | [10] 0 | [11] 0 | [12] 0 | [13] 0 | [14] 0 | [15] 0

C[C@H](NC(=O)CCc1nc2ccccc2c(=O)[nH]1)c1ccccc1
inactive: [1] 0 | [2] 0 | [3] 0 | [4] 0 | [5] 0 | [6] 0 | [7] 0 | [8] 0 | [9] 0 | [10] 0 | [11] 0 | [12] 0 | [13] 0 | [14] 0 | [15] 0

Cc1ccc(OCCSc2ncccn2)c(Br)c1 [ZLN 024 hydrochloride]
inactive: [1] 0 | [2] 0 | [3] 0 | [4] 0 | [5] 0 | [6] 0 | [7] 0 | [8] 0 | [9] 0 | [10] 0 | [11] 0 | [12] 0 | [13] 0 | [14] 0 | [15] 0

CC(C)(C)NC(=O)[C@@H]1CN(Cc2cccnc2)CCN1C[C@@H](O)C[C@@H](Cc1ccccc1)C(=O)N[C@H]1c2ccccc2C[C@H]1O [indinavir]
inactive: [1] 0 | [2] 0 | [3] 0 | [4] 0 | [5] 0 | [6] 0 | [7] 0 | [8] 0 | [9] 0 | [10] 0 | [11] 0 | [12] 0 | [13] 0 | [14] 0 | [15] 0

COc1ncc2cc(C(=O)Nc3cc(C(=O)NCc4cccc(Cl)c4)ccc3Cl)c(=O)[nH]c2n1
inactive: [1] 0 | [2] 0 | [3] 0 | [4] 0 | [5] 0 | [6] 0 | [7] 0 | [8] 0 | [9] 0 | [10] 0 | [11] 0 | [12] 0 | [13] 0 | [14] 0 | [15] 0

OC(CCN1CCCCC1)(c1ccccc1)C1CC2C=CC1C2 (stereo not given) [biperiden]
inactive: [1] 0 | [2] 0 | [3] 0 | [4] 0 | [5] 0 | [6] 0 | [7] 0 | [8] 0 | [9] 0 | [10] 0 | [11] 0 | [12] 0 | [13] 0 | [14] 0 | [15] 0

O=C(/C=C/c1ccc(O)c(O)c1)O[C@@H]1C[C@](O)(C(=O)O)C[C@@H](O)[C@H]1O [Chlorogenic acid]
inactive: [1] 0 | [2] 0 | [3] 0 | [4] 0 | [5] 0 | [6] 0 | [7] 0 | [8] 0 | [9] 0 | [10] 0 | [11] 0 | [12] 0 | [13] 0 | [14] 0 | [15] 0

C1CCN2C[C@@H]3C[C@@H](CN4CCCC[C@@H]34)[C@H]2C1 [Sparteine (-)]
inactive: [1] 0 | [2] 0 | [3] 0 | [4] 0 | [5] 0 | [6] 0 | [7] 0 | [8] 0 | [9] 0 | [10] 0 | [11] 0 | [12] 0 | [13] 0 | [14] 0 | [15] 0

CC(C)Cn1c(=O)n(C)c(=O)c2[nH]cnc21
inactive: [1] 0 | [2] 0 | [3] 0 | [4] 0 | [5] 0 | [6] 0 | [7] 0 | [8] 0 | [9] 0 | [10] 0 | [11] 0 | [12] 0 | [13] 0 | [14] 0 | [15] 0

C[C@H](CCC(=O)NCC(=O)O)[C@H]1CC[C@H]2[C@@H]3[C@H](O)C[C@@H]4C[C@H](O)CC[C@]4(C)[C@H]3C[C@H](O)[C@]12C [Glycocholic acid]
inactive: [1] 0 | [2] 0 | [3] 0 | [4] 0 | [5] 0 | [6] 0 | [7] 0 | [8] 0 | [9] 0 | [10] 0 | [11] 0 | [12] 0 | [13] 0 | [14] 0 | [15] 0

CN(C)CC/C=C1\c2ccccc2COc2ccc(CC(=O)O)cc21 [olopatadine]
inactive: [1] 0 | [2] 0 | [3] 0 | [4] 0 | [5] 0 | [6] 0 | [7] 0 | [8] 0 | [9] 0 | [10] 0 | [11] 0 | [12] 0 | [13] 0 | [14] 0 | [15] 0

C[C@]12CC[C@@H]3c4ccc(O)cc4CC[C@H]3[C@@H]1CCC2=O [estrone]
inactive: [1] 0 | [2] 0 | [3] 0 | [4] 0 | [5] 0 | [6] 0 | [7] 0 | [8] 0 | [9] 0 | [10] 0 | [11] 0 | [12] 0 | [13] 0 | [14] 0 | [15] 0

Cc1cccc(Nc2ccccc2C(=O)O)c1C [mefenamic-acid]
inactive: [1] 0 | [2] 0 | [3] 0 | [4] 0 | [5] 0 | [6] 0 | [7] 0 | [8] 0 | [9] 0 | [10] 0 | [11] 0 | [12] 0 | [13] 0 | [14] 0 | [15] 0

OCCN1C[C@H](O)[C@@H](O)[C@H](O)[C@H]1CO [Miglitol]
inactive: [1] 0 | [2] 0 | [3] 0 | [4] 0 | [5] 0 | [6] 0 | [7] 0 | [8] 0 | [9] 0 | [10] 0 | [11] 0 | [12] 0 | [13] 0 | [14] 0 | [15] 0

O=C(O)[C@H](O)[C@@H](O)[C@H](O[C@@H]1O[C@H](CO)[C@H](O)[C@H](O)[C@H]1O)[C@H](O)CO [Lactobionic acid]
inactive: [1] 0 | [2] 0 | [3] 0 | [4] 0 | [5] 0 | [6] 0 | [7] 0 | [8] 0 | [9] 0 | [10] 0 | [11] 0 | [12] 0 | [13] 0 | [14] 0 | [15] 0

Nc1ncnc2c1cnn2-c1ccccc1
inactive: [1] 0 | [2] 0 | [3] 0 | [4] 0 | [5] 0 | [6] 0 | [7] 0 | [8] 0 | [9] 0 | [10] 0 | [11] 0 | [12] 0 | [13] 0 | [14] 0 | [15] 0

CCOC(=O)C(C)(C)Oc1ccc(Cl)cc1 [Clofibrate]
inactive: [1] 0 | [2] 0 | [3] 0 | [4] 0 | [5] 0 | [6] 0 | [7] 0 | [8] 0 | [9] 0 | [10] 0 | [11] 0 | [12] 0 | [13] 0 | [14] 0 | [15] 0

COc1ccc(C[C@H](C)NC[C@@H](O)c2ccc(O)c(NC=O)c2)cc1 [formoterol]
inactive: [1] 0 | [2] 0 | [3] 0 | [4] 0 | [5] 0 | [6] 0 | [7] 0 | [8] 0 | [9] 0 | [10] 0 | [11] 0 | [12] 0 | [13] 0 | [14] 0 | [15] 0

CNS(=O)(=O)CCc1ccc2[nH]cc(C3CCN(C)CC3)c2c1 [naratriptan]
inactive: [1] 0 | [2] 0 | [3] 0 | [4] 0 | [5] 0 | [6] 0 | [7] 0 | [8] 0 | [9] 0 | [10] 0 | [11] 0 | [12] 0 | [13] 0 | [14] 0 | [15] 0

COc1ccccc1OCC(O)COC(N)=O (stereo not given) [methocarbamol]
inactive: [1] 0 | [2] 0 | [3] 0 | [4] 0 | [5] 0 | [6] 0 | [7] 0 | [8] 0 | [9] 0 | [10] 0 | [11] 0 | [12] 0 | [13] 0 | [14] 0 | [15] 0

CC(C(=O)O)c1ccc(C(=O)c2cccs2)cc1 (stereo not given) [suprofen]
inactive: [1] 0 | [2] 0 | [3] 0 | [4] 0 | [5] 0 | [6] 0 | [7] 0 | [8] 0 | [9] 0 | [10] 0 | [11] 0 | [12] 0 | [13] 0 | [14] 0 | [15] 0

CCCc1nn(C)c2c(=O)[nH]c(-c3cc(S(=O)(=O)N4CCN(C)CC4)ccc3OCC)nc12 [Sildenafil citrate]
inactive: [1] 0 | [2] 0 | [3] 0 | [4] 0 | [5] 0 | [6] 0 | [7] 0 | [8] 0 | [9] 0 | [10] 0 | [11] 0 | [12] 0 | [13] 0 | [14] 0 | [15] 0

COC(=O)C(Cc1ccc(OCCn2c(=O)sc3cc(C(=O)c4ccccc4)ccc32)cc1)C(=O)OC
inactive: [1] 0 | [2] 0 | [3] 0 | [4] 0 | [5] 0 | [6] 0 | [7] 0 | [8] 0 | [9] 0 | [10] 0 | [11] 0 | [12] 0 | [13] 0 | [14] 0 | [15] 0

Cn1cccc1/C=C1\C(=O)NC(=O)c2ccccc21
inactive: [1] 0 | [2] 0 | [3] 0 | [4] 0 | [5] 0 | [6] 0 | [7] 0 | [8] 0 | [9] 0 | [10] 0 | [11] 0 | [12] 0 | [13] 0 | [14] 0 | [15] 0

O=C(O)[C@]1(O)C[C@H](O)[C@@H](O)[C@@H](O)C1 [Quinic acid]
inactive: [1] 0 | [2] 0 | [3] 0 | [4] 0 | [5] 0 | [6] 0 | [7] 0 | [8] 0 | [9] 0 | [10] 0 | [11] 0 | [12] 0 | [13] 0 | [14] 0 | [15] 0

NC12CC3CC(CC(C3)C1)C2 [amantadine]
inactive: [1] 0 | [2] 0 | [3] 0 | [4] 0 | [5] 0 | [6] 0 | [7] 0 | [8] 0 | [9] 0 | [10] 0 | [11] 0 | [12] 0 | [13] 0 | [14] 0 | [15] 0

C#C[C@]1(O)CC[C@H]2[C@@H]3CCC4=Cc5oncc5C[C@]4(C)[C@H]3CC[C@@]21C [danazol]
inactive: [1] 0 | [2] 0 | [3] 0 | [4] 0 | [5] 0 | [6] 0 | [7] 0 | [8] 0 | [9] 0 | [10] 0 | [11] 0 | [12] 0 | [13] 0 | [14] 0 | [15] 0
